Experimental data from PubChem BioAssay (NCATS).
A number with no mark means an inactive call. Records with an inconclusive call do not appear. Where a call stands in place of a potency, no number is given. Active and inactive are the calls of the source. Calls come from the whole dose curve; as a rule, active = well fitted curve in the direction sought with a large enough effect; inconclusive = small, poorly fitted or top-dose-only effect, or another doubt; inactive = no such curve, though single readings can be large; an effect the other way counts as inactive or inconclusive. Where a SMILES comes first, the peptide text is derived from it. [ ]: non-standard residue; d: D form. ξ: configuration not given here. ξTyr(βOH) = NC(C(=O)O)C(O)c1ccc(O)cc1

Legend:
[1] = system: Nanoluciferase (engineered Oplophorus gracilirostris luciferase); assay: Primary Nanoluciferase (NLuc) qHTS assay for identification of artifact compounds. (AID 1845222); note: series mostly up to about 54 µM
Procedure, shortened: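 Luminescence from secreted NLuc (filtered, 1:55-diluted S16 cell medium) read 5 min after Nano-Glo substrate; compounds preincubated 15 min, RT. Hill fits of inhibition normalized to DMSO and no-enzyme.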

[2] = Primary redox qHTS assay for identification of artifact compounds. (AID 1845223)
Procedure, shortened: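 Amplex Red (25 uM) and HRP (250 mU/mL) in HBSS, with compounds for 15 min, then 250 uM DTT for 30 min, room temperature, dark. Fluorescence 525/598 nm read; normalized to DMSO and 10 uM DA3003; Hill fit.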

| Compound | Potency [1] | Potency [2] | activity, negative = inhibition [1] | redox activity (% of DA3003) [2] |
| --- | --- | --- | --- | --- |
| COc1cc(C[C@@]2(O)CO[C@@H](c3ccc(O[C@@H]4O[C@H](CO)[C@@H](O)[C@H](O)[C@H]4O)c(OC)c3)[C@H]2CO)ccc1O | inactive | inactive | – | – |
| CC(NC(=O)CC(=O)O)C(=O)Nc1ccccc1C(N)=O (stereo not drawn) | inactive | inactive | – | – |
| CC(C)C1NC(=O)CNC(=O)C2CCCN2C(=O)C(Cc2c[nH]c3ccccc23)NC(=O)CNC(=O)C(C(O)c2ccc(O)cc2)NC(=O)CNC1=O (stereo not drawn) (cyclo(G[ξTyr(βOH)]GWPGV); configuration not given here) | inactive | inactive | – | – |
| C/C=C(/C)C(=O)OC1CC(C)(C)CC2C3=CCC4C5(C)CCC(OC6OC(C)C(OC7OC(C(=O)O)C(O)C(OC8OC(CO)C(O)C(O)C8OC8OC(CO)C(O)C(O)C8O)C7O)C(O)C6O)C(C)(C)C5CCC4(C)C3(C)C(OC(=O)/C=C/C=C/C=C/CCC)C(OC(C)=O)C12CO (stereo not drawn) | – | – | -1.65% [at 11.6 µM] | 13.7% [at 11.5 µM] |
| C/C(CO)=C1/CCC23COC(C2)C(O)(C(=O)O)CCC13 (stereo not drawn) | inactive | inactive | – | – |
| CC(=O)NCC1CN(c2ccc(-c3ccc(CNCc4cn[nH]n4)cc3)c(F)c2)C(=O)O1 (stereo not drawn) | inactive | inactive | – | – |
| CC(O)CCc1ccc(O[C@@H]2O[C@H](CO)[C@@H](O)[C@H](O)[C@H]2O)cc1 (stereo partly drawn) | inactive | inactive | – | – |
| COc1cc(O[C@@H]2O[C@H](CO[C@H]3OC[C@](O)(CO)[C@H]3O)[C@@H](O)[C@H](O)[C@H]2O)cc(OC)c1O | inactive | inactive | – | – |
| O=C(O)Cc1cn([C@@H]2O[C@H](CO)[C@@H](O)[C@H](O)[C@H]2O[C@@H]2O[C@H](CO)[C@@H](O)[C@H](O)[C@H]2O)c2ccccc12 | inactive | inactive | – | – |
